Screening results: PubChem, National Center for Advancing Translational Sciences (NCATS)
D2 ag-1: Beta-Arrestin HTS for Positive Allosteric Modulators of the Human D2 Dopamine Receptor: Agonists | AID 624465, 2012 | D(2) dopamine receptor (Homo sapiens), P14416 | activation, % (no concentration beside the values) | DiscoveRx PathHunter D2 beta-arrestin, luminescence, 90 min; 100% = 57 uM dopamine signal | 0.084% of 360,000 active; in the data active means activation above about 40%
Target sequence (P14416 whole entry, looked up): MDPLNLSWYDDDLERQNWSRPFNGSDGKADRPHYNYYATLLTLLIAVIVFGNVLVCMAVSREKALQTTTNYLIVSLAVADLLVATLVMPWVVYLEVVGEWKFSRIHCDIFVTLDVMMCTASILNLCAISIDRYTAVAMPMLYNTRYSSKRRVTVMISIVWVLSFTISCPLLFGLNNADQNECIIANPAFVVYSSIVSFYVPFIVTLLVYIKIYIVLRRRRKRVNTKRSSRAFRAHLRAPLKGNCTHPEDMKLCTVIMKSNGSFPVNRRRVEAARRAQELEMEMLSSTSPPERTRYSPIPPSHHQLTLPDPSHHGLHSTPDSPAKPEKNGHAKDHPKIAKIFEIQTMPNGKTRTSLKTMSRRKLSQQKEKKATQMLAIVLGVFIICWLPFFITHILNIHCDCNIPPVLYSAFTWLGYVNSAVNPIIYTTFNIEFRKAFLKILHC
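Agonist mode: compounds alone added to overnight-plated D2 PathHunter cells for 90 min at 37 C, with 57 uM final dopamine (EC100) defining full response. Beta-arrestin recruitment detected by chemiluminescent reagent, read after 1 h at ambient temperature.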
D2 ag-2: HTS Assay for Allosteric Agonists of the Human D2 Dopamine Receptor: Primary Screen for Agonists. HEK293 T-REx D2 cells, calcium flux agonist mode. activation, % at 2 µM. 0.53% of 340,000 active;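 active means activation over 3 SD above normal in the single-dose calcium agonist read, cut at about 30% in these data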
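In this primary screen, compounds producing a positive calcium signal within 180 s of addition to tetracycline-induced, force-coupled HEK293 Trex D2 cells are flagged; cells are dye-loaded with a no-wash calcium kit beforehand.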
D2 PAM-1: HTS Assay for Positive Allosteric Modulators of the Human D2 Dopamine Receptor: Primary Screen for Potentiators | D(2) dopamine receptor (Homo sapiens), P14416 | HEK293 T-REx D2, calcium flux, EC20 dopamine potentiation | potentiation, % at 10 µM | 0.34% of 340,000 active;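 active means potentiation over 3 SD above the plate norm, cut at about 30% in these data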
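Tetracycline-induced HEK293 T-REx cells force-coupled to calcium signalling expressed D2; compounds were pin-added after a 10 s baseline, read kinetically 180 s, then an EC20 dopamine challenge followed with a further 180 s calcium read.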
D2 PAM-2: Beta-Arrestin HTS for Positive Allosteric Modulators of the Human D2 Dopamine Receptor: Potentiators. D(2) dopamine receptor (Homo sapiens), P14416. 0.23% of 360,000 active. AID 624464, 2012. potentiation, % (test concentration not listed). DiscoveRx D2 beta-arrestin cells, luminescence, 90 min; 100% = 57 uM dopamine signal; in the data active means potentiation above about 50%
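D2 cells co-treated with compound plus 50 nM dopamine (EC20) for 90 min at 37 deg C to detect potentiation. Beta-arrestin recruitment was read as enzyme-fragment luminescence after 1 h at ambient temperature. Full response was set by 57 uM dopamine.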
D2 antag: HTS Assay for Allosteric Antagonists of the Human D2 Dopamine Receptor: Primary Screen for Antagonists; HEK293 TREx D2 cells, calcium flux, dopamine EC80; inhibition, % at 10 µM; 2% of 340,000 active; AID 485344, 2010; in the data active means inhibition above about 30%; inactive means below that, where a call was filed
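Overnight-induced (tetracycline, 30 C) HEK293 T-REx cells carrying force-coupled D2 receive a no-wash calcium dye, then compound, then EC80 dopamine at 180 s; signals are read kinetically throughout.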
Of the large screens only hits and unclear results are named; the others gave an inactive call. The list is not random: actives were taken first. Their share in the collection is about 2.4%.

CCc1noc(C)c1C(=O)N1CCN(S(=O)(=O)c2ccc(Cl)cc2)CC1	none
CN(C)CCCN1c2ccccc2Sc2ccc(C(F)(F)F)cc21	D2 antag 95
O=C(NC1CCN(Cc2ccccc2)CC1)c1ccccc1Cl	none
O=C(/C=C/c1ccccc1)Nc1ccc(Cl)cn1	none
Cc1nc2n(c(=O)c1CCN1CCC(c3noc4cc(F)ccc34)CC1)CCCC2	D2 antag 86.3 (no result: D2 ag-1, D2 ag-2, D2 PAM-1, D2 PAM-2)
C[C@H](CO)N1C[C@H](C)[C@H](CN(C)C(=O)Nc2cccc(C(F)(F)F)c2)OCc2cnnn2CCCC1=O	none (no result: D2 ag-2, D2 PAM-1, D2 antag)
COc1ccc(Cl)cc1NC(=O)c1cc(S(=O)(=O)N2CCCC2)cn1C	none
COc1ccc(CN2CCN(c3ccccc3OC)CC2)cc1OC	D2 antag 66.0
OC(COc1ccc(Cl)cc1)CN1CCC(Cc2ccccc2)CC1 (stereo not drawn)	none
COc1cc(C(=O)NCC(=O)N/N=C/c2ccc(-c3cccc([N+](=O)[O-])c3)o2)cc(OC)c1OC	D2 antag 50
O=C(Nc1nc2c(F)cccc2s1)c1ccc([N+](=O)[O-])o1	D2 antag 33
CC(=O)Nc1cccc(NC(=O)C2CC(=O)N(C3CCCCC3)C2)c1 (stereo not drawn)	none
Nc1nonc1-n1nnc(C(=O)N/N=C/c2ccccc2Cl)c1CN1CCOCC1	D2 PAM-1 43.5
COc1ccc(C(CNC(=O)c2ccc(NS(=O)(=O)c3ccc4c(c3)OCCO4)cc2)N(C)C)cc1 (stereo not drawn)	D2 antag 31.0
COc1ccc(C(=O)Nc2cc(C)c(NC(=O)c3ccccn3)cn2)cc1	D2 PAM-1 35.2
O=C(Nc1ccccc1C(=O)O)c1cccc(NC(=O)c2ccccc2Cl)c1	D2 PAM-2 64
O=C(NCc1ccco1)C1OCCc2ccccc21 (stereo not drawn)	none
COCCn1c(CN2CCN(c3cccc(Cl)c3)CC2)nc2c1c(=O)n(C)c(=O)n2C	none
CC(C)NC(=O)CN1C(=O)C(C)(C)Oc2ccc(C(=O)NC3CCCCC3)cc21	D2 antag 32
COc1cccc2sc3ccc(C#CC4(N)CCCCC4)cc3c(=O)c12	D2 antag 31
O=[N+]([O-])c1cc(-n2cnnn2)ccc1N1CCC(Cc2ccccc2)CC1	D2 antag 32
CNC(=O)CSc1nnnn1-c1cc(C)ccc1C	D2 PAM-1 46
COC(=O)c1sccc1NC(=S)N1CCCCC1	none
CCCNC(=O)Nc1ccc2c(c1)N(C)C(=O)c1ccccc1S2	none
O=C(NCc1ccccc1)Nc1cccn(Cc2ccc(Cl)cc2)c1=O	none
Cc1ccc(N2CC(C(=O)Nc3ccc4c(c3)OCO4)CC2=O)cc1C (stereo not drawn)	D2 PAM-1 31
Nc1ccccc1NC1=CC(=O)CC(c2ccco2)C1 (stereo not drawn)	D2 antag 30.9
CC1Sc2ccc(S(=O)(=O)CCC(=O)Nc3ccc(C(C)C)cc3)cc2NC1=O (stereo not drawn)	D2 antag 52
CC1CCN(CCCCOc2ccc(F)cc2)CC1	D2 antag 44
Cc1ccsc1CN(C(=O)c1oc2cc(Br)ccc2c1C)C1CCS(=O)(=O)C1 (stereo not drawn)	none (no result: D2 ag-1, D2 PAM-2, D2 antag)
Cc1ccc(NCc2ccccc2O)cc1	none
O=C(CCNS(=O)(=O)c1ccccc1)NCCCSc1ccccc1	none
Cc1ccc(-n2ncc3c(NCCCn4ccnc4)ncnc32)cc1	none (no result: D2 ag-1, D2 PAM-1, D2 PAM-2, D2 antag)
Cc1ccc(CNC(=O)c2cc3c(s2)CS(=O)(=O)C3)cc1	none
Cn1c(=O)c2sccc2n2c(CCCC(=O)N3CCCCC3)nnc12	none
